Drawing on PubChem BioAssay (NCI), this text covers growth inhibition for nine molecules.

Each structure is given as a SMILES string. The panel holds about 79,000 compounds, 15% with a hit somewhere; the sample as a whole holds those more often. Unmarked numbers belong to inactive results. Calls of active or inactive are those of the source. No stated cut-off is given here; in the data, active means growth inhibition above about 70%; inactive means the rest.

A short description of test [1]: NCI Yeast Anticancer Drug Screen. Data for the rad50 strain (AID 155).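 Further: 0% = growth of vehicle-only cultures of the same strain.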 The settings on record: S. cerevisiae rad50 strain growth inhibition, stronger effect = higher value. A digest of the protocol:
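Inhibition values express reduced yeast growth in compound-treated cultures relative to vehicle-treated controls.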

The nature of test [2]: NCI Yeast Anticancer Drug Screen. Data for the mec2-1 strain (AID 157). The settings on record: S. cerevisiae mec2-1 strain, stronger effect = higher value. The essentials:
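Mutant yeast (mec2-1) grown with compound; growth inhibition relative to vehicle control reported.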

Test [3] in a line: NCI Yeast Anticancer Drug Screen. Data for the sgs1 mgt1 strain (AID 161).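 Further: 0% = growth of cultures given vehicle only.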 The note with it: S. cerevisiae sgs1 mgt1 strain, stronger effect = higher value. The essentials: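 Growth of a repair-deficient yeast mutant was monitored after compound treatment and expressed as inhibition relative to vehicle-treated cultures.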
Test [4] in a line: NCI Yeast Anticancer Drug Screen. Data for the cln2 rad14 strain (AID 165).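 Further: 0% = growth equal to vehicle treated cultures.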 The settings on record: S. cerevisiae cln2 rad14 strain, stronger effect = higher value. The essentials:
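Readout is yeast growth inhibition versus vehicle-treated controls, using a strain with cln2 and rad14 alterations exposed to compound.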

Test [5] can be described thus: NCI Yeast Anticancer Drug Screen. Data for the bub3 strain (AID 167). The note with it: S. cerevisiae bub3 mutant strain, stronger effect = higher value. A digest of the protocol: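 Steps: expose the mutant yeast strain to compound; grow alongside vehicle-treated cultures; measure growth; express inhibition against the vehicle cultures.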
Test [6] is described as follows: NCI Yeast Anticancer Drug Screen. Data for the mlh1 rad18 strain (AID 175). The settings on record: S. cerevisiae mlh1 rad18 strain growth inhibition, stronger effect = higher value. A digest of the protocol:
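Genetically defined yeast (DNA repair-deficient) exposed to compounds; growth inhibition determined relative to vehicle.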

[7] abbreviates: at 5.0 µM (retest, dose inferred, filed as 0.5).
[8] abbreviates: at 50.0 µM (retest, dose inferred, filed as 5.0).

Regarding `CC(C)(Sc1cc(Cl)c(Cl)c(Cl)c1)C(=O)OCCN1CCOCC1`, the growth inhibition in test [1] (setting [7]) was 78% (active); in test [1] (setting [8]), 98% (active); in test [1] (at 50.0 µM), 98.2% (active); in test [2] (setting [7]), 77% (active); in test [2] (setting [8]), 98% (active); in test [2] (at 50.0 µM) it was 99.6% (active). For the same molecule, the growth inhibition was 87% (active) in test [3] (setting [7]); 98% (active) in test [3] (setting [8]); 99.4% (active) in test [3] (at 50.0 µM); 59% in test [4] (setting [7]); 96% (active) in test [4] (setting [8]); 98.3% (active) in test [4] (at 50.0 µM). Moreover, the growth inhibition in test [5] (setting [7]) is 76% (active); in test [5] (setting [8]), 92% (active); in test [5] (at 50.0 µM), 99.2% (active); in test [6] (setting [7]), 67%; in test [6] (setting [8]), 98% (active); in test [6] (at 50.0 µM) it was 97.5% (active).

Take `C/C(=N\NC(=S)N(C)CCN(C)C(=S)N/N=C(\C)c1ccccn1)c1ccccn1`: the growth inhibition was -8% in test [1] (setting [7]); 99% (active) in test [1] (setting [8]); 97.5% (active) in test [1] (at 50.0 µM); -5% in test [2] (setting [7]); 99% (active) in test [2] (setting [8]); 97.2% (active) in test [2] (at 50.0 µM). The growth inhibition in test [3] (setting [7]) is -3%; in test [3] (setting [8]) it was 99% (active); in test [3] (at 50.0 µM), 97.8% (active); in test [4] (setting [7]), 4%; in test [4] (setting [8]) it was 99% (active); in test [4] (at 50.0 µM), 95.8% (active). Moreover, the growth inhibition in test [5] (setting [7]) was -10%; in test [5] (setting [8]) it was 99% (active); in test [5] (at 50.0 µM), 97% (active); in test [6] (setting [7]) it was 20%; in test [6] (setting [8]) it was 99% (active); in test [6] (at 50.0 µM), 96.7% (active).

`S=C1Nc2cnc3ccccc3c2SC1c1ccccc1` (configuration not stated): the growth inhibition in test [1] (setting [7]) was -5%; in test [1] (setting [8]), 98% (active); in test [1] (at 50.0 µM), 87% (active); in test [2] (setting [7]) it was 7%; in test [2] (setting [8]) it was 98% (active); in test [2] (at 50.0 µM) it was 92% (active). In addition, the growth inhibition in test [3] (setting [7]) was -15%; in test [3] (setting [8]) it was 98% (active); in test [3] (at 50.0 µM), 87.8% (active); in test [4] (setting [7]) it was -9%; in test [4] (setting [8]), 98% (active); in test [4] (at 50.0 µM), 90.3% (active). For the same molecule, the growth inhibition is -8% in test [5] (setting [7]); 98% (active) in test [5] (setting [8]); 90.8% (active) in test [5] (at 50.0 µM); 4% in test [6] (setting [7]); 98% (active) in test [6] (setting [8]); 85.3% (active) in test [6] (at 50.0 µM).

Turning to `CN(C)CCC(=O)C(=Cc1cc(Cl)cc(Cl)c1)C(=O)CCN(C)C`, the growth inhibition in test [1] (setting [7]) is 2%; in test [1] (setting [8]), 98% (active); in test [1] (at 50.0 µM) it was 96.3% (active); in test [2] (setting [7]), -19%; in test [2] (setting [8]), 99% (active); in test [2] (at 50.0 µM) it was 99% (active). In addition, the growth inhibition in test [3] (setting [7]) is 12%; in test [3] (setting [8]) it was 99% (active); in test [3] (at 50.0 µM), 85.2% (active); in test [4] (setting [7]) it was 0%; in test [4] (setting [8]), 98% (active); in test [4] (at 50.0 µM) it was 40.6%. The growth inhibition in test [5] (setting [7]) was -8%; in test [5] (setting [8]) it was 98% (active); in test [5] (at 50.0 µM), 97.8% (active); in test [6] (setting [7]), -4%; in test [6] (setting [8]), 97% (active); in test [6] (at 50.0 µM), 97.5% (active).

Consider `CC(C)OC(=O)c1cc([N+](=O)[O-])cc([N+](=O)[O-])c1Sc1ncnc2nc[nH]c12`, for which the growth inhibition in test [1] (setting [7]) was 49%; in test [1] (setting [8]), 54%; in test [1] (at 50.0 µM), 14.2%; in test [2] (setting [7]) it was 11%; in test [2] (setting [8]), 49%; in test [2] (at 50.0 µM), 15.5%. Besides, the growth inhibition in test [3] (setting [7]) is 44%; in test [3] (setting [8]), 83% (active); in test [3] (at 50.0 µM), 20.9%; in test [4] (setting [7]), 44%; in test [4] (setting [8]), 57%; in test [4] (at 50.0 µM), 65.8%. The growth inhibition is 45% in test [5] (setting [7]); 79% (active) in test [5] (setting [8]); 24.7% in test [5] (at 50.0 µM); 35% in test [6] (setting [7]); 42% in test [6] (setting [8]); 66.8% in test [6] (at 50.0 µM).

`CCCCC(CC(=O)O)c1ccc(Cl)cc1` (configuration not stated): the growth inhibition in test [1] (setting [7]) was -146%; in test [1] (setting [8]) it was -7%; in test [1] (at 50.0 µM) it was 57.5%; in test [2] (setting [7]), -43%; in test [2] (setting [8]) it was 17%; in test [2] (at 50.0 µM), 60.7%. Moreover, the growth inhibition in test [3] (setting [7]) was -58%; in test [3] (setting [8]), 5%; in test [3] (at 50.0 µM) it was 40.6%; in test [4] (setting [7]), -63%; in test [4] (setting [8]), 37%; in test [4] (at 50.0 µM), 70% (active). The growth inhibition in test [5] (setting [7]) is -61%; in test [5] (setting [8]) it was 28%; in test [5] (at 50.0 µM) it was 54.6%; in test [6] (setting [7]) it was -133%; in test [6] (setting [8]), 13%; in test [6] (at 50.0 µM) it was 66%.

`O=C(N/N=C/c1ccccc1)c1ccc([N+](=O)[O-])cc1`: the growth inhibition in test [1] (setting [7]) was 16%; in test [1] (setting [8]), 15%; in test [1] (at 50.0 µM) it was 8.6%; in test [2] (setting [7]) it was -3%; in test [2] (setting [8]), 6%; in test [2] (at 50.0 µM), 7.3%. In addition, the growth inhibition in test [3] (setting [7]) is 22%; in test [3] (setting [8]) it was 12%; in test [3] (at 50.0 µM), 1.15%; in test [4] (setting [7]), 12%; in test [4] (setting [8]) it was 19%; in test [4] (at 50.0 µM), -1.35%. The growth inhibition in test [5] (setting [7]) was 17%; in test [5] (setting [8]) it was 24%; in test [5] (at 50.0 µM) it was 14.9%; in test [6] (setting [7]), 15%; in test [6] (setting [8]), 18%; in test [6] (at 50.0 µM), 1.05%.

Take `c1ccc2c(c1)Nc1cc3ccccc3cc1N2`: the growth inhibition is 41% in test [1] (setting [7]); 91% (active) in test [1] (setting [8]); 74% (active) in test [1] (at 50.0 µM); 30% in test [2] (setting [7]); 61% in test [2] (setting [8]); 43.1% in test [2] (at 50.0 µM). Further, the growth inhibition in test [3] (setting [7]) is 11%; in test [3] (setting [8]), 47%; in test [3] (at 50.0 µM), 36.3%; in test [4] (setting [7]), -9%; in test [4] (setting [8]), 41%; in test [4] (at 50.0 µM), 22.9%. The growth inhibition in test [5] (setting [7]) was 39%; in test [5] (setting [8]) it was 80% (active); in test [5] (at 50.0 µM) it was 43.1%; in test [6] (setting [7]) it was 37%; in test [6] (setting [8]), 75% (active); in test [6] (at 50.0 µM) it was 61.6%.

As to `COC1(OC)OC2=C(OC1(OC)OC)c1ccccc1C2=O`, the growth inhibition in test [1] (setting [7]) was 8%; in test [1] (setting [8]), 12%; in test [1] (at 50.0 µM), 37.9%; in test [2] (setting [7]), 9%; in test [2] (setting [8]) it was 14%; in test [2] (at 50.0 µM) it was -13.1%. The growth inhibition in test [3] (setting [7]) was 5%; in test [3] (setting [8]), 7%; in test [3] (at 50.0 µM) it was -11.8%; in test [4] (setting [7]), 5%; in test [4] (setting [8]), 3%; in test [4] (at 50.0 µM), -15.2%. For the same molecule, the growth inhibition in test [5] (setting [7]) was 4%; in test [5] (setting [8]), 8%; in test [5] (at 50.0 µM), -16.6%; in test [6] (setting [7]), 14%; in test [6] (setting [8]), 12%; in test [6] (at 50.0 µM), -55.2%.
